Molecules are shown by their SMILES. Values joined by “and” are separate entries in the source; they are usually repeats but may differ in a detail not shown here. Equal entries are not always repeated. Results filed as inconclusive are left out. Some compounds were tested as several samples or in several runs, with calls that do not always agree. Active and inactive are the calls of the source. The call rests on the fitted dose curve; in most records, active means well fitted curve in the direction sought with a large enough effect; inconclusive means small, poorly fitted or top-dose-only effect, or another doubt; inactive means no such curve, though single readings can be large; an effect the other way counts as inactive or inconclusive.

Test [1] is described as follows: P-glycoprotein substrates identified in KB-8-5-11 adenocarcinoma cell line, qHTS therapeutic library screen (AID 1346987). Further: nearly all actives have a fitted effect of over 65% in size. Further: potency means the concentration at half of the fitted maximal effect. On activity change, negative = cytotoxicity: series mostly up to about 44 µM; on the % scale 0 is the no-effect control and ±100 the full control effect. A digest of the protocol:
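Compounds are pinned in dose-response onto KB-8-5-11 cells (500 cells/well, colchicine-free medium) and left 72 h at 37 degree C. CellTiter-Glo luminescence then yields AC50 values.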
In general terms: Quantitative high-throughput screening tests each substance at several concentrations.

Test [2] in a line: NS1 protein of Zika virus - qHTS assay to identify small molecule inhibitors in human HEK 293 cells (AID 1347053). Further: nearly all actives have a fitted effect of over 55% in size. Further: potency means the concentration at half of the fitted maximal effect. A digest of the protocol: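 In this cell-based screen, HEK 293 cultures received compound for one hour before Zika MR766 at MOI = 0.5. NS1 was quantified 24 hours later by TR-FRET, normalized to virus-free wells and infected wells.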
Test [3] in a line: qHTS of pediatric cancer cell lines to identify multiple opportunities for drug repurposing: Primary screen for TC32 cells (AID 1347089). Further: on the % scale 0 is the no-effect control and ±100 the full control effect; nearly all actives have a fitted effect of over 60% in size. The essentials: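 Luminescent CellTiter-Glo read-out of metabolically active TC32 cells after 48 h compound exposure. Primary: MIPE 11-point, 0.78 nM–46 µM; NPC 8-point, 0.59 nM–46 µM. Confirmatory: 11-point dilutions.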

On to `COc1cc(Cl)cn2c(-c3cccc(NC4CNC4)n3)cnc12`, for which the Potency entry in test [1], in test [2] and in test [3] was “inactive” throughout.
With `Cc1c(C(=O)Nc2ccc(N3C[C@@H](C)O[C@@H](C)C3)nc2)cccc1-c1ccc(OC(F)(F)F)cc1`, the Potency entry in test [1], in test [2] and in test [3] was “inactive” each time.
Regarding `CCCCOCCOc1nc(-c2ccc(C(=O)O)c(F)c2)sc1C`, the Potency entry in test [1], in test [2] and in test [3] was “inactive” in each case.
For `Cc1cc2c(cc1C1(c3ccc(C(=O)O)cn3)CC1)C(C)(C)CCC2(C)C`, the Potency result in test [1], in test [2] and in test [3] was “inactive” each time.
Take `Cc1ccc(S(=O)(=O)Nc2nc3ccccc3nc2Nc2ccc3nsnc3c2)cc1`: the Potency result in test [1] was “inactive and 2.91 µM (active)”. Besides, the Potency result in test [2] and in test [3] was “inactive” throughout.
As to `Cn1cc(-c2ccc3nnc(Sc4ccc5ncccc5c4)n3n2)cn1`, the Potency result in test [1], in test [2] and in test [3] was “inactive” in each case.
As for `COc1cc2c(cc1OC)[C@@H]1Cc3ccc(OC)c(OC)c3CN1CC2`, the Potency entry in test [1], in test [2] and in test [3] was “inactive” each time.
On to `Cc1ccc2c(=O)c3cccc(CC(=O)O)c3oc2c1C`, for which the Potency entry in test [1], in test [2] and in test [3] was “inactive” in each case.
For `OC[C@H]1O[C@@H](Oc2ccc(O)cc2)[C@H](O)[C@@H](O)[C@H]1O`, the Potency entry in test [1], in test [2] and in test [3] was “inactive” each time.
As for `CN1C(=O)C(Cc2c[nH]c3ccccc23)NC1=S` (stereo not given), the Potency result in test [1], in test [2] and in test [3] was “inactive” in each case.
`CN(C)c1nc(Cc2ccc(NC(=O)c3ccc(C(F)(F)F)cc3)cc2)nc(N(C)C)c1CC(=O)O`: the Potency result in test [1], in test [2] and in test [3] was “inactive” in each case.
With `CC1(C)C(N(O)C(=O)Nc2ccc(Cl)cc2)N(c2ccc(Cl)cc2)C(=O)N1CC(=O)NN=CC=Cc1ccc([N+](=O)[O-])o1` (stereo not given), the Potency entry in test [1], in test [2] and in test [3] was “inactive” each time.
As to `O=C(O)C1=CO[C@@H](O[C@@H]2O[C@H](CO)[C@H](O)[C@H](O)[C@H]2O)[C@@H]2C(CO)=CC[C@H]12`, the Potency entry in test [1], in test [2] and in test [3] was “inactive” each time.
Turning to `CN[C@H]1[C@@H](O[C@@H]2[C@H](O[C@@H]3[C@@H](O)[C@@H](O)[C@@H](N=C(N)N)[C@@H](O)[C@@H]3N=C(N)N)O[C@H](C)[C@@]2(O)C=O)O[C@@H](CO)[C@@H](O)[C@H]1O`, the activity change, negative = cytotoxicity in test [1] is 9.82% [at 9.29 µM] (inactive). Moreover, the Potency entry in test [2] is “inactive”. Also, in test [3], the activity change, negative = cytotoxic is 6.69% [at 9.17 µM] (inactive).
Take `CCOC(=O)[C@@H](N)CCC(=O)N[C@@H](CSCc1ccccc1)C(=O)N[C@@H](C(=O)OCC)c1ccccc1`: the Potency entry in test [1] and in test [3] was “inactive” in each case.
Turning to `NC(N)=Nc1nc(CSCCC(N)=NS(N)(=O)=O)cs1`, the Potency result in test [1], in test [2] and in test [3] was “inactive” in each case.
Take `C[C@@]1(c2cc(-c3cncnc3)c(F)cc2F)CCSC(N)=N1`: the Potency entry in test [1] and in test [3] was “inactive” in each case.
Take `COc1cc2ncnc(Nc3cc(Br)c(O)c(Br)c3)c2cc1OC`: the Potency entry in test [1], in test [2] and in test [3] was “inactive” each time.
Consider `O=C1Nc2ccc(I)cc2C1=Cc1cc(Br)c(O)c(Br)c1`, for which the Potency result in test [1] and in test [3] was “inactive” in each case.
Turning to `CC(C)C[C@@H](N)[C@H](O)C(=O)N[C@H](C(=O)N[C@H](C(=O)N[C@@H](CC(=O)O)C(=O)O)C(C)C)C(C)C`, the Potency result in test [1], in test [2] and in test [3] was “inactive” throughout.
In the case of `CC=C1C2C=C(C)CC1(N)c1ccc(=O)[nH]c1C2` (stereo not given), the Potency result in test [1], in test [2] and in test [3] was “inactive” throughout.
On to `C[C@@H](O)[C@H]1C(=O)N2C(C(=O)OCOC(=O)C(C)(C)C)=C(SC3CN(C4=NCCS4)C3)[C@H](C)[C@H]12`, for which the Potency entry in test [1], in test [2] and in test [3] was “inactive” throughout.
As to `CN(C)CCOc1cc(-c2cn[nH]c2)ccc1NC(=O)C1COc2ccccc2O1` (stereo not given), the Potency result in test [1] and in test [3] was “inactive” in each case.
As for `CC(=O)Nc1cccc(-n2c(=O)n(C3CC3)c(=O)c3c(Nc4ccc(I)cc4F)n(C)c(=O)c(C)c32)c1`, the Potency result in test [1] and in test [3] was “inactive” throughout.
Take `CC1(C)[C@H]2CC[C@]3(C)[C@@H](C(=O)C=C4[C@@H]5C[C@@](C)(C(=O)O)CC[C@]5(C)CC[C@]43C)[C@@]2(C)CC[C@@H]1O`: the Potency result in test [1], in test [2] and in test [3] was “inactive” in each case.
As to `CCCCCCOC(=O)N=C(N)c1ccc(NCc2nc3cc(C(=O)N(CCC(=O)OCC)c4ccccn4)ccc3n2C)cc1`, the Potency entry in test [1] and in test [3] was “inactive” in each case.
On to `N#CC(c1ccc(Cl)cc1)c1c(Cl)cc(-n2ncc(=O)[nH]c2=O)cc1Cl` (stereo not given), for which the Potency entry in test [1], in test [2] and in test [3] was “inactive” each time.
For `CN(C)CCOc1ccc(-c2nc(-c3ccc4c(c3)CCC4=NO)c(-c3ccncc3)[nH]2)cc1`, the Potency entry in test [1] and in test [3] was “inactive” in each case.
On to `CNC(=O)[C@H](Cc1ccccc1)NC(=O)[C@H](CC(C)C)[C@H](CSc1cccs1)C(=O)NO`, for which the Potency entry in test [1], in test [2] and in test [3] was “inactive” in each case.
For the compound `CS(=O)(=O)c1ccc(C2=C(c3ccccc3)C(=O)OC2)cc1`, the Potency entry in test [1], in test [2] and in test [3] was “inactive” each time.
Regarding `CC(C)c1c(C(=O)Nc2ccccc2)c(-c2ccccc2)c(-c2ccc(F)cc2)n1CC[C@H](O)C[C@@H](O)CC(=O)O`, the Potency result in test [1] and in test [3] was “inactive” each time.
As to `CN1CCC(COc2cnc(-c3cccc(Cn4nc(-c5cccc(C#N)c5)ccc4=O)c3)nc2)CC1`, the Potency entry in test [1] is “inactive and 16.4 µM (active)”. Also, the Potency entry in test [3] is “inactive”.
For the compound `CCNC(=O)[C@H]1O[C@@H](n2cnc3c(N)nc(NCCc4ccc(CCC(=O)O)cc4)nc32)[C@H](O)[C@H]1O`, the Potency entry in test [1], in test [2] and in test [3] was “inactive” each time.
Consider `CNC1CCC(N(Cc2cccc(-c3ccncc3)c2)C(=O)c2sc3ccccc3c2Cl)CC1` (stereo not given), for which the Potency in test [1] was 11.8 µM (active) and 20.6 µM (active); in test [2], 9.35 µM (active). The Potency entry in test [3] is “inactive”.
Regarding `CC(C)(F)C[C@H](N[C@@H](c1ccc(-c2ccc(S(C)(=O)=O)cc2)cc1)C(F)(F)F)C(=O)NC1(C#N)CC1`, the Potency entry in test [1], in test [2] and in test [3] was “inactive” throughout.
In the case of `C[C@@H](O[C@H]1OCCN(Cc2n[nH]c(=O)[nH]2)[C@@H]1c1ccc(F)cc1)c1cc(C(F)(F)F)cc(C(F)(F)F)c1`, the Potency in test [1] was 20.9 µM (active). Also, the Potency result in test [3] is “inactive”.
For `Cc1nc2c([nH]1)CCN(C(=O)c1ccc(NC(=O)c3ccccc3-c3ccccc3)cc1)c1ccccc1-2`, the Potency entry in test [1], in test [2] and in test [3] was “inactive” in each case.
For `CCOC(=O)N1CCN([N+]([O-])=NOc2cc(ON=[N+]([O-])N3CCN(C(=O)OCC)CC3)c([N+](=O)[O-])cc2[N+](=O)[O-])CC1`, the Potency result in test [1], in test [2] and in test [3] was “inactive” each time.
As for `c1ccc(CNc2nc(N3CCOc4ccccc43)nc3c2CCCC3)cc1`, the Potency result in test [1], in test [2] and in test [3] was “inactive” in each case.
As to `C[C@@H]1C[C@H]2[C@@H]3CCC4=CC(=O)C=C[C@]4(C)[C@@]3(F)[C@@H](O)C[C@]2(C)[C@@]1(O)C(=O)CO`, the Potency entry in test [1] and in test [3] was “inactive” each time.
Regarding `CCOc1ccccc1N=Nc1c(C)[nH]n(-c2nc(-c3ccccc3)cs2)c1=O`, the Potency result in test [1] and in test [3] was “inactive” throughout.
Take `COc1ccnc(CS(=O)c2nc3ccc(OC(F)F)cc3[nH]2)c1OC` (stereo not given): the Potency result in test [1], in test [2] and in test [3] was “inactive” throughout.
As to `C[C@H](CCC(=O)O)[C@H]1CC[C@H]2[C@H]3[C@@H](CC[C@]12C)[C@@]1(C)CC[C@@H](O)C[C@H]1C[C@@H]3O`, the Potency entry in test [1], in test [2] and in test [3] was “inactive” throughout.
In the case of `CC1C(=O)OC2C(O)C34C5CC(C(C)(C)C)C36C(OC(=O)C6O)OC4(C(=O)O5)C12O` (stereo not given), the Potency entry in test [1], in test [2] and in test [3] was “inactive” throughout.
With `C[C@@H](NC(=O)c1ncnc(N)c1Cl)c1ncc(C(=O)Nc2cc(C(F)(F)F)c(Cl)cn2)s1`, the Potency entry in test [1], in test [2] and in test [3] was “inactive” in each case.
For the compound `CN1CCN(c2cccc(Nc3nc4c(-c5ccc(S(C)(=O)=O)cc5)cccn4n3)c2)CC1`, the Potency entry in test [1] is “inactive and 20.6 µM (active)”. For the same compound, the Potency result in test [3] was “inactive”.
As to `COc1ccc(C=CC(=O)Nc2ccccc2C(=O)O)cc1OC`, the Potency result in test [1] and in test [3] was “inactive” each time.
`Cc1nc(C(=O)NCC(=O)O)c(O)c2ccc(Oc3ccccc3)cc12`: the Potency entry in test [1], in test [2] and in test [3] was “inactive” each time.
With `OCCn1cc(-c2ccc3c(c2)CCC3=NO)c(-c2ccncc2)n1`, the Potency entry in test [1], in test [2] and in test [3] was “inactive” throughout.
Turning to `COc1cc([C@H]2Oc3cc([C@H]4Oc5cc(O)cc(O)c5C(=O)[C@H]4O)ccc3O[C@H]2CO)ccc1O`, the Potency result in test [1], in test [2] and in test [3] was “inactive” throughout.
On to `O=C(Nc1ccccc1)Nc1ccc(-c2ccc(C(=O)[C@H]3CCC[C@H]3C(=O)O)cc2)cc1`, for which the Potency entry in test [1], in test [2] and in test [3] was “inactive” each time.
`OC[C@H]1O[C@@H](O[C@H]2[C@@H](O)[C@@](O)(CO)O[C@@H]2CO)[C@H](O)[C@@H](O)[C@@H]1O`: the Potency entry in test [1], in test [2] and in test [3] was “inactive” throughout.
On to `N#Cc1c(N(CC(=O)O)CC(=O)O)sc(C(=O)O)c1CC(=O)O`, for which the Potency entry in test [1], in test [2] and in test [3] was “inactive” each time.
